Source: PubChem BioAssay (NCATS)
Where “and” joins values, the source holds several entries; their conditions need not be identical. Equal values may be shown once. Records with an inconclusive call do not appear. Calls of active or inactive are those of the source. Unless noted, the call rests on the fitted dose curve; in most records, active means well fitted curve in the direction sought with a large enough effect; inconclusive means small, poorly fitted or top-dose-only effect, or another doubt; inactive means no such curve, though single readings can be large; an effect the other way counts as inactive or inconclusive.

Columns and labels:
[1] = qHTS assay for small molecule agonists of the antioxidant response element (ARE) signaling pathway (AID 651741; active means well fitted activation curve with a large enough effect in the signal ratio; the % refers to the signal ratio; further: % of control where 0% means no effect)
How it was run: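 Beta-lactamase reporter under ARE control in HepG2 cells, 2,000 per well, was induced by 16 h compound treatment at 37 C. Read-out was fluorescence from LiveBLAzer B/G FRET substrate after 2 h at room temperature.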

[2] = molecular target: Peroxisome proliferator-activated receptor alpha (Homo sapiens) (UniProt Q07869); assay: qHTS assay for small molecule agonists of the peroxisome proliferator-activated receptor alpha (PPARalpha) signaling pathway (AID 651778); conditions: PathHunter PPARalpha complementation, chemiluminescence, 6 h; max response: active compounds read high; further: % of control where 0% means no effect
How it was run: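 Chemiluminescence from complemented enzyme reported PPARalpha activation in cells after 6 hr of compound treatment at 37 C. The detection reagent was incubated for 60 min at room temperature, and compounds were scored as agonists.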

[3] = qHTS assay for small molecule agonists of the antioxidant response element (ARE) signaling pathway measured by Nrf2-dependant transcriptional activity (AID 720636; active means well fitted curve in the direction sought with a large enough effect in the repeat runs; an effect the other way counts as inactive or inconclusive;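 further: HepG2 cells with an ARE-driven luciferase reporter; % of control where 0% means no effect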)
How it was run: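 Cells: ARE-luc HepG2 with Nrf2-responsive luciferase. Medium contained 1% dialyzed FBS. Compound exposure lasted 16 hr at 37 C and 5% CO2, followed by ONE-Glo luciferase detection.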

[4] = molecular target: Nuclear receptor ROR-gamma (Homo sapiens) (UniProt P51449); assay: qHTS assay for small molecule antagonists of the retinoid-related orphan receptor gamma (ROR-gamma) signaling pathway (AID 651802); further: nearly all actives have a fitted effect of over 60% in size; further: potency means the concentration at half of the fitted maximal effect
How it was run: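 Steps: cells dispensed; compound or DMSO transferred by pin tool; doxycycline added to induce the ROR response element-driven luciferase; plates held 16hr at 37C; ONE-Glo added and luminescence measured.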

[5] = qHTS assay for small molecule activators of the p53 signaling pathway (AID 651743; active means well fitted activation curve with a large enough effect in the signal ratio, not every such curve was filed as active; the % refers to the signal ratio; further: series mostly up to about 92 µM; % of control where 0% means no effect); conditions: HCT-116 p53RE-bla, beta-lactamase FRET ratio, 16 h; activation: active compounds read high
How it was run: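 After 16 hours compound treatment at 37 C, HCT-116 cells stably expressing p53RE-driven beta-lactamase were loaded with LiveBLAzer B/G FRET substrate for 2 hours at room temperature. Fluorescence intensity served as the p53 activation read-out.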

[6] = qHTS assay for small molecule activators of the nuclear factor-kappa B (NF-kB) signaling pathway (AID 651749; active means well fitted activation curve with a large enough effect in the signal ratio; the % refers to the signal ratio; further: series mostly up to about 77 µM; % of control where 0% means no effect); conditions: NF-kB-bla ME-180 cells, beta-lactamase FRET ratio, 16 h; active compounds read high
How it was run: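 Activation measured after 16 hr compound treatment at 37C, 5% CO2, of 2,000 ME-180 cells/well stably expressing an NF-kB response element–driven beta-lactamase reporter, via FRET-disruption fluorescence.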

[7] = molecular target: Tumor necrosis factor (Homo sapiens) (UniProt P01375); assay: qHTS assay to identify small molecules that stimulate Tumor Necrosis Factor-alpha (TNF-alpha) secretion (AID 651757; active means well fitted curve in the direction sought with a large enough effect in the signal ratio; the % refers to the signal ratio; further: 0% is about no effect)
How it was run: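 Human monocytic THP-1 cells are plated, treated with compound and held at 37 C for 17 hrs. Labeled anti-TNF-alpha antibody mixture is then added; after 3 hr at room temperature, TR-FRET signal reports secreted TNF-alpha.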

[8] = molecular target: Arylsulfatase A (Homo sapiens) (UniProt P15289); assay: qHTS screen for enhancers of Arylsulfatase A (ASA1): LOPAC Validation Assay (AID 720538); conditions: outcome: dose series up to 57.5 µM
How it was run: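 First, ASA-I179S fibroblasts from an MLD patient adhered for 6 hrs. Next, compounds were added for 48h. Then pNCS substrate (0.5mM final) with lysis buffer reacted 14h at room temperature before NaOH stop and fluorescence measurement.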

[9] = qHTS for compounds that reverse cellular toxicity of Amyloid beta (A-beta) peptide in yeast: LOPAC Validation Assay (AID 720559);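 further: plate controls were DMSO for no effect and equimolar ferric chloride plus clioquinol rescue for full effect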
How it was run: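 Activity is expressed relative to DMSO and an equimolar ferric chloride/clioquinol mix. Compounds were pinned into medium with A-beta-expressing yeast, grown 48 hr at 30 C, then read by absorbance at 600 nm.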

[10] = qHTS for Activators of Parkin Expression: LOPAC Validation Assay (NLuc Reporter) (AID 720572)
How it was run: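 Compound effects on Parkin promoter activity were measured as NanoLuc luminescence after 24 h at 37 C. The neuronal reporter line also carried FLuc, which was read first. LOPAC compounds were tested at 7 concentrations, with normalization to DMSO (0%) and positive control (100%).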

[11] = qHTS for Activators of Parkin Expression: LOPAC Validation Assay (FLuc Reporter) (AID 720573)
How it was run: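 A neuronal cell line harbouring FLuc and NLuc reporters behind the Parkin promoter was exposed to compounds for 24 h. Firefly luciferase signal, measured after 10 min with detection reagent, was scaled to DMSO and positive-control wells.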

[12] = qHTS assay for small molecule disruptors of the mitochondrial membrane potential - 1 hr assay (AID 651754; calls by dose curve; further: on the % scale 0 is the no-effect control and ±100 the full control effect; nearly all actives have a fitted effect of over 35% in size)
How it was run: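 Loss of mitochondrial potential shifts the cationic dye from red mitochondrial aggregates to green cytoplasmic monomers. Cells (HepG2) are treated with compound for 1 hr before a 30 min dye incubation at 37C.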

[13] = qHTS assay for small molecule disruptors of the mitochondrial membrane potential - 5 hr assay (AID 651755; calls by dose curve; further: on the % scale 0 is the no-effect control and ±100 the full control effect; nearly all actives have a fitted effect of over 40% in size)
How it was run: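 Membrane-potential dye readout: red aggregate (540 ex/590 em) versus green monomer (490 ex/535 em) fluorescence after 30 min dye loading, following 5 hr compound exposure at 37C of overnight-plated HepG2 cells.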

Chain of Peroxisome proliferator-activated receptor alpha (Homo sapiens) (Q07869 whole entry, looked up): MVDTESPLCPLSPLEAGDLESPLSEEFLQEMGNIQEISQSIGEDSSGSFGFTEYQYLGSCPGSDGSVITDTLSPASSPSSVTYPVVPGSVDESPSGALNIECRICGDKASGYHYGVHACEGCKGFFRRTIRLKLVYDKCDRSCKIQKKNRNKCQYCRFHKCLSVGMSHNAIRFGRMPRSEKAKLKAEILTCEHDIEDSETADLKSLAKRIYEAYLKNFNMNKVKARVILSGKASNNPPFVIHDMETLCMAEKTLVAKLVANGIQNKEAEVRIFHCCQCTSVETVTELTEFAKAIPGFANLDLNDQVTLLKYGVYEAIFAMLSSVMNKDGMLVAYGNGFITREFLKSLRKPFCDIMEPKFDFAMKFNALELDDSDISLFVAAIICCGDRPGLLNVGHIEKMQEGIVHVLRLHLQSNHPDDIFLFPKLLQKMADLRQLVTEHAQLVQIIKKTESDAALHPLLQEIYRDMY
Chain of Arylsulfatase A (Homo sapiens) (P15289 whole entry, looked up): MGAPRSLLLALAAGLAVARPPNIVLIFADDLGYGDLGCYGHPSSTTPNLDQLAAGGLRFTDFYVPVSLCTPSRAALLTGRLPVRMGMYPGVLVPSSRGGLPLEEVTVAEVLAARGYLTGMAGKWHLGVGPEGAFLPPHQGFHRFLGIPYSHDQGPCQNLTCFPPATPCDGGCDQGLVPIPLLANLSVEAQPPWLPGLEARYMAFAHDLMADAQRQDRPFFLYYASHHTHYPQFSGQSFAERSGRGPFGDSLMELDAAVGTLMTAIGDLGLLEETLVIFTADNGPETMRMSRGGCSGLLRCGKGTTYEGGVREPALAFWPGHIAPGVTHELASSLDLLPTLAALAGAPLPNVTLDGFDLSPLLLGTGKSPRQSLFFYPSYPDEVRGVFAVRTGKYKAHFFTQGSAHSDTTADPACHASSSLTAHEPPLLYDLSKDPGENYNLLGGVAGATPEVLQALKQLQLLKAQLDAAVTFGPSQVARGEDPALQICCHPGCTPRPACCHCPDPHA
Chain of Tumor necrosis factor (Homo sapiens) (P01375 whole entry, looked up): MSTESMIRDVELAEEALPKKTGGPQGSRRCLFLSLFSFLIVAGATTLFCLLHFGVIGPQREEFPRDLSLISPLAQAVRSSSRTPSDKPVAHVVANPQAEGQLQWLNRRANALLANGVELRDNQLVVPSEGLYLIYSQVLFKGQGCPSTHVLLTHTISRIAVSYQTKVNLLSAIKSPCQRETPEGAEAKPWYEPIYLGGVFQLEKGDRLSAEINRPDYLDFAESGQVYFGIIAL
Chain of Nuclear receptor ROR-gamma (Homo sapiens) (P51449 whole entry, looked up): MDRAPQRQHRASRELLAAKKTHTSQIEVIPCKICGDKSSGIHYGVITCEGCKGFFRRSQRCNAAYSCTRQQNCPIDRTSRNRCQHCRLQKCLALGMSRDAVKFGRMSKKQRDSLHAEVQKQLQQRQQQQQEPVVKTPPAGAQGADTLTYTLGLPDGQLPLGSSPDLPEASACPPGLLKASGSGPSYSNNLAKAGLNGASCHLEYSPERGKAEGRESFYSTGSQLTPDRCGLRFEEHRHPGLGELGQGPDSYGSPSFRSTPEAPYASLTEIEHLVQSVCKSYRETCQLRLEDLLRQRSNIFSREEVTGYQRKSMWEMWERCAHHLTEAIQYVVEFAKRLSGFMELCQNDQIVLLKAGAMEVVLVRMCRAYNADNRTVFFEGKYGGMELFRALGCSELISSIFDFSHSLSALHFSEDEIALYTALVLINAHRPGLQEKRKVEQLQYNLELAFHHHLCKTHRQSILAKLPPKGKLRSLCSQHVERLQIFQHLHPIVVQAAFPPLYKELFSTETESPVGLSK

CC(O)(P(=O)(O)O)P(=O)(O)O
inactive: Potency [1] | max response [2] 0.583% | Potency [3]

CN(C)/N=N/c1nc[nH]c1C(N)=O
inactive: Potency [1] | max response [2] -3.55% | Potency [4] | Potency [3]

O=C(O)CCCCC(=O)O
inactive: Potency [1] | activation [5] -1.12% | activation [6] 1% | outcome [7] | max response [2] -5.15% | Potency [3]

O=C(O)c1cc2cc(Cc3cccnc3)ccc2o1
inactive: outcome [8] | outcome [9] | outcome [10] | outcome [11]

CNCCC=C1c2ccccc2CCc2ccccc21
inactive: outcome [8] | outcome [9] | outcome [10] | outcome [11]

CC(C)COC(=O)OCN1C(=O)CN(CCN2CC(=O)N(COC(=O)OCC(C)C)C(=O)C2)CC1=O
inactive: outcome [9] | outcome [10] | outcome [11]

O=C1CCC(c2ccc(-n3ccnc3)cc2)=NN1
inactive: outcome [8] | outcome [9] | outcome [10] | outcome [11]

CC(C)C[C@H]1C(=O)N2CCC[C@H]2[C@]2(O)O[C@](NC(=O)[C@@H]3C=C4c5cccc6[nH]c(Br)c(c56)C[C@H]4N(C)C3)(C(C)C)C(=O)N12
inactive: outcome [8] | outcome [9] | outcome [10] | outcome [11]

CCCn1c(=O)[nH]c(=O)c2[nH]cnc21
inactive: outcome [8] inactive; inhibitor; fitted 0.151 uM

C1CCc2nnnn2CC1
inactive: outcome [9] | outcome [10] | outcome [11]

COC1=CC(=O)C[C@@H](C)[C@]12Oc1c(Cl)c(OC)cc(OC)c1C2=O
inactive: activation [6] -1.44% | Potency [12] | Potency [13] | max response [2] 2.03% | Potency [3]

COc1cc(NS(C)(=O)=O)ccc1Nc1c2ccccc2nc2ccccc12
inactive: outcome [8] | outcome [9] | outcome [10] | outcome [11]

CCC(NC(C)C)C(O)c1ccc(O)c(O)c1 (stereo unspecified)
inactive: outcome [9] | outcome [10] | outcome [11]

CC(CCc1ccccc1)NCC(O)c1ccc(O)c(C(N)=O)c1 (stereo unspecified)
inactive: outcome [8] | outcome [9] | outcome [10] | outcome [11]

N[C@H](CO)C(=O)O
inactive: outcome [8] | outcome [9] | outcome [10] | outcome [11]

CC[C@H](C)C(=O)O[C@H]1CCC=C2C=C[C@H](C)[C@H](CC[C@@H]3C[C@@H](O)CC(=O)O3)[C@H]21
inactive: outcome [8] | outcome [9]

CC(=O)O[C@H]1C[C@@H]2CC[C@@H]3[C@H](CC[C@@]4(C)[C@H]3C[C@H]([N+]3(C)CCCCC3)[C@@H]4OC(C)=O)[C@@]2(C)C[C@@H]1[N+]1(C)CCCCC1
inactive: outcome [9] | outcome [10] | outcome [11]

C[C@@H]1C(=O)NC2=Nc3cccc(Cl)c3CN21
inactive: outcome [8] | outcome [9] | outcome [10] | outcome [11]

CN1C2CCC1CC(OC(=O)c1c[nH]c3ccccc13)C2 (stereo unspecified)
inactive: outcome [8] | outcome [9] | outcome [10] | outcome [11]

C[N+]1(CCCCC[N+]2(C)CCCC2)CCCC1
inactive: outcome [8] | outcome [9] | outcome [10] | outcome [11]

COC(=O)[C@H]1[C@H]2C[C@H]3c4[nH]c5ccccc5c4CCN3C[C@H]2CC[C@@H]1O
inactive: outcome [8] | outcome [9] | outcome [10] | outcome [11]

CCCC1O[C@@H]2C[C@H]3[C@@H]4CCC5=CC(=O)C=C[C@]5(C)[C@H]4[C@@H](O)C[C@]3(C)[C@]2(C(=O)CO)O1 (stereo partly specified)
inactive: outcome [8] | outcome [9] | outcome [10] | outcome [11]

C[C@H]1C[C@H]2[C@@H]3CCC4=CC(=O)C=C[C@]4(C)[C@@]3(Cl)[C@@H](O)C[C@]2(C)[C@@]1(O)C(=O)CO
inactive: activation [5] -5.8% | max response [2] 3.36% | Potency [3]

NC(=NCCCCCCN=C(N)/N=C(\N)Nc1ccc(Cl)cc1)/N=C(\N)Nc1ccc(Cl)cc1
active: Potency [4] 26.6 µM
inactive: outcome [7] | max response [2] 3.51% and 6.34% and -1.99% | Potency [3]

N[C@@H](Cc1cnc[nH]1)C(=O)O
inactive: outcome [8] | outcome [9] | outcome [10] | outcome [11]

CC1(C)CCC(NC(=O)[C@@H](N)CCC(=O)O)CC1
inactive: outcome [8] | outcome [9] | outcome [10] | outcome [11]

CNCCC(Oc1ccccc1C)c1ccccc1 (stereo unspecified)
inactive: outcome [8] | outcome [9] | outcome [10] | outcome [11]

Nc1cc(Cl)c(NC2=NCCN2)c(Cl)c1
inactive: outcome [8] | outcome [9] | outcome [10] | outcome [11]

Oc1ccc(Cl)cc1Sc1cc(Cl)ccc1O
inactive: outcome [7] | max response [2] 18%
